HepG2 tox – qHTS for Inhibitors of TGF-b: Cytotox Counterscreen; Potency, µM (titrated, usually from 46.1 µM), without a hit: top-dose activity change, negative = cytotoxicity, actives largely listed as cytotoxic; 410,000 tested, 0.76% active; HepG2 CAGA-GFP viability, ATP luminescence, 18 h
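CellTiter-Glo luminescence gave cytotoxicity after 18 hours at 37 degrees C. The cells were HepG2 CAGA-GFP in 1% FBS DMEM, stimulated with 500 pg/mL TGF-beta after compound addition. %Activity was normalised to no-cell wells (complete cell-killing) and DMSO (no toxicity), and curves were fitted and classified.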
ATXN2 expr inh – Primary qHTS for Inhibitors of ATXN expression; HEK-293 ATXN2-luciferase reporter, luminescence, 24 h; Potency, µM (doses to about 57 µM), for the others: at the top dose activity change, negative = inhibition, hits mostly inhibitors; AID 1745845, 2022; 360,000 tested, 0.72% active; also: % is scaled to controls: 0 for no effect and ±100 for the full control effect; nearly all actives have a fitted effect of over 55% in size
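ATXN2-luciferase reporter cells (luciferase flanked by upstream and downstream ATXN2 gene portions) were treated 24 h at 37 °C with compounds at up to 57 uM. SteadyGlo luminescence gave expression; GF-AFC fluorescence gave viability.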
ATXN viability – Viability Counterscreen for Primary qHTS for Inhibitors of ATXN expression | AID 651635, 2014 | Potency, µM (doses to about 56.7 µM), hits mostly cytotoxic | S2 cells (HEK-293 line with an ATXN2-luciferase reporter) viability, CellTiter-Fluor protease fluorescence, 24 h | 400,000 tested, 0.49% active; also: nearly all actives have a fitted effect of over 40% in size
HT1080-NT tox – qHTS for induction of synthetic lethality in tumor cells producing 2HG: qHTS for the HT-1080-NT fibrosarcoma cell line | HT-1080-NT fibrosarcoma viability, CellTiter-Glo ATP luminescence, 48 h | Potency, µM (highest dose often 46.1 µM), without a hit: at the top dose activity, negative = less viability, hits mostly cytotoxic | 360,000 tested, 1.6% active;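 also: NT is the 2HG producing partner of a matched IDH1 knockdown line; 0% = DMSO-treated cells and -100% = media-only wells without cells; nearly all actives have a fitted effect of over 55% in size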
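Fibrosarcoma NT cells, 750 per well in 5% FBS RPMI, were exposed to compound for 48 hours. Viability: CellTiter-Glo luminescence.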
HT1080 IDH1KD tx – qHTS for induction of synthetic lethality in tumor cells producing 2HG: qHTS for the HT-1080-IDH1KD cell line | HT-1080 IDH1 knockdown viability, ATP luminescence, 48 h | 360,000 tested, 2% active | Potency, µM (titrated, usually from 46.1 µM), for inactives: top-dose activity, negative = toxicity, usual class: cytotoxic;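 also: 0% = DMSO wells and -100% = cell-free medium wells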
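Assay cells: HT-1080 with IDH1 knockdown, 750 per well, RPMI/5% FBS. Exposure: 48 h at 37 °C following 2 h pre-incubation. Read: CellTiter-Glo luminescence; fitted concentration-response, curve class assigned.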
TGFb SMAD3 inh – qHTS for Inhibitors of TGF-b; AID 588855, 2011; Potency, µM (series often up to 46.1 µM), without a hit: at the top dose activity, negative = inhibition, usual class: inhibitors; 410,000 tested, 1.2% active; HepG2 CAGA-GFP TGF-b/SMAD3 reporter, GFP fluorescence, 18 h; TGF-beta stimulated, 500 pg/mL final; also: % is scaled to controls: 0 for no effect and ±100 for the full control effect; nearly all actives have a fitted effect of over 65% in size
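Inhibition was scored as loss of TGF-beta-induced (500 pg/mL final, 18 hours, 37 degrees C) GFP in HEPG2 cells carrying a CAGA-GFP reporter, in DMEM with 1% FBS. Well GFP was summed per cell; Activity was normalised to unstimulated and stimulated DMSO wells, then concentration-response fitting.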
Active calls of the source: *; ! = a repeat was not active. Most compounds without a hit are left out; they make up all but 3.8% or so of the library. Calls follow the shape of the dose curve; as a rule, active = well fitted curve in the direction sought with a large enough effect; inconclusive = small, poorly fitted or top-dose-only effect, or another doubt; inactive = no such curve, though single readings can be large; an effect the other way counts as inactive or inconclusive. Potency is read from the fitted curve at half-maximal effect.

`O=C(Cc1ccccc1)N(Cc1cccnc1)c1nc2c(Cl)cccc2s1` gave HepG2 tox -6% and TGFb SMAD3 inh -27%.
For COc1ccc(NC(=S)N/N=C/c2ccc(F)c(F)c2)cc1 the results were HepG2 tox -5%, ATXN2 expr inh -22%, ATXN viability inconclusive, HT1080-NT tox inconclusive, HT1080 IDH1KD tx 21µM* and TGFb SMAD3 inh -14%.
COc1ccc(NC(=O)O[C@@H](C)[C@@H]2CN3CCc4c([nH]c5ccc(-c6ccc(OC)cc6)cc45)[C@@H]3C[C@@H]2N(C)C(=O)Nc2ccc(OC)cc2)cc1 was read as HepG2 tox -41%, ATXN2 expr inh inconclusive, ATXN viability inconclusive, HT1080-NT tox -23%, HT1080 IDH1KD tx -23% and TGFb SMAD3 inh inconclusive.
For COc1ccc2c(c1)OC(C)CN(CCNC(=O)c1ccc(-n3cccn3)cc1)C2 (configuration not stated) the results were ATXN viability inactive.
CCN(CC)C(=O)c1sc2c(c1C)c(=O)n(-c1ccc(Cl)c(Cl)c1)c(=O)n2Cc1cc(=O)n2ccccc2n1 was read as HepG2 tox -25%, ATXN2 expr inh -27%, ATXN viability inactive and TGFb SMAD3 inh -8%.
CCCOCc1cc(CN2CCN(c3ccccc3OC)CC2)c(O)c2ncccc12 was read as HepG2 tox 11µM* and TGFb SMAD3 inh 2µM*.
Screening CN(C)c1ccc(CCc2ccnc3ccccc23)cc1 returned HepG2 tox -32% and TGFb SMAD3 inh 0%.
Screening Cc1ccc(C(=O)C(C(=O)/C=C/c2ccccc2)=C2SCCCS2)cc1 returned HepG2 tox -83%, ATXN2 expr inh 13µM*, HT1080-NT tox 12µM*, HT1080 IDH1KD tx 10µM* and TGFb SMAD3 inh -20%.
For Cc1ccc(Cl)cc1N1CCN(C(=O)CCCn2c(=O)[nH]c3ccc(Br)cc3c2=O)CC1 the results were HepG2 tox -36%, ATXN2 expr inh inconclusive, ATXN viability inconclusive and TGFb SMAD3 inh 11µM*.
Screening O=C(CCS(=O)(=O)Cc1ccccc1)Nc1nc2c(s1)CCCC2 returned HepG2 tox 13%, ATXN2 expr inh 17%, ATXN viability inactive, HT1080-NT tox inconclusive, HT1080 IDH1KD tx 8.9µM* and TGFb SMAD3 inh inconclusive.
`CCOC(=S)SCC(=O)N1CCc2cc(OC)c(OC)cc2C1C1C(=O)CC(C)(C)CC1=O` (configuration not stated) gave HepG2 tox 17%, ATXN viability inactive, HT1080-NT tox -8%, HT1080 IDH1KD tx -7% and TGFb SMAD3 inh -20%.
Screening COc1cccc(O)c1CN1CCCC(C(=O)c2cccc(C(F)(F)F)c2)C1 (configuration not stated) returned HepG2 tox -52%, ATXN2 expr inh -37%, ATXN viability inactive, HT1080-NT tox -14%, HT1080 IDH1KD tx inconclusive and TGFb SMAD3 inh 16µM*.
`Cc1onc(-c2ccccc2Cl)c1C(=O)Oc1cccc2cccnc12` gave HepG2 tox -29%, ATXN2 expr inh 3%, ATXN viability inactive, HT1080-NT tox -3%, HT1080 IDH1KD tx 23µM* and TGFb SMAD3 inh inconclusive.
For CCCCOc1ccc(C(=O)CCN2CCCCC2)cc1 the results were HepG2 tox -81%, ATXN2 expr inh inconclusive, ATXN viability inactive, HT1080-NT tox inconclusive, HT1080 IDH1KD tx 18µM* and TGFb SMAD3 inh inconclusive.

High-throughput results (PubChem)
